# Compound activity as filed in PubChem.
# tim23-1 inh: inhibits growth of tim23-1 mutant yeast | S. cerevisiae tim23-1 growth, BacTiter-Glo luminescence, 24 h | inhibition, % at 20 µM | 1.3% of 330,000 active;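 active = growth inhibition of the mutant yeast at or above 50%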;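 also: temperature-sensitive mutant grown at 25 °C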
# NALP1 yeast inh: inhibitors of NALP1 inflammasome in yeast; AID 2071; inhibition, % at 10 µM; 0.61% of 280,000 active; S. cerevisiae NALP1/ASC/caspase-1 growth, X-gal OD620, 72 h; in the data active = inhibition mostly above about 24%, no sharp cut-off; inactive = mostly below about 32%
# NLRP3 yeast inh: NALP3 inhibition in yeast; Yeast reconstituted NLRP3/ASC/caspase-1, beta-gal luminescence, 24 h; inhibition, % at 10 µM; 0.39% of 330,000 active; AID 2825;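 active = inhibition of 50% or more; inactive = inhibition below 50%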
# TIM10 inh: inhibits growth of TIM10 yeast strain; AID 463195; inhibition, % at 10 µM; 1.4% of 330,000 active; S. cerevisiae TIM10 strain growth, BacTiter-Glo luminescence, 24 h;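 active = inhibition of 40% or more at the single tested concentration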;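 also: wild-type TIM10 isogenic control strain grown at permissive 25 °C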
# tim10-1 inh: inhibits growth of tim10-1 mutant yeast. 2.2% of 330,000 active. AID 463190. inhibition, % at 20 µM. S. cerevisiae tim10-1 ts strain growth, BacTiter-Glo, 24 h;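 active = inhibition of at least 40%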;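 also: mutant grown at 25 °C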
# V-ATPase pHluor: alters yeast V-ATPase proton transport. S. cerevisiae, pHLuorin cytosolic pH fluorescence. response, % at 10 µM. 0.37% of 350,000 active; in the data active = response mostly above about 7.3%, no sharp cut-off; inactive = mostly below about 5.4%; also: actives read high
# tim10-1 conf: tim10-1 yeast growth inhibition, confirmed | shares compounds with tim10-1 inh | S. cerevisiae tim10-1 ts strain growth, BacTiter-Glo, 24 h | inhibition, % at 20 µM | 56% of 7,400 active;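 active = inhibition of yeast growth at or above a set limit in either of two repeat tests at 20 µM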;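 also: tim10-1 mutant grown at permissive 25 °C to find synthetic lethal compounds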
# Numbers stand for hits; – = inactive; · = no result given. Sampled rows, rich in hits. Any-hit rate of the full collection: about 4.2%.
SMILES,tim23-1 inh,NALP1 yeast inh,NLRP3 yeast inh,TIM10 inh,tim10-1 inh,V-ATPase pHluor,tim10-1 conf
COc1ccc(-c2noc(CN(C)C(=O)CCN3C(=O)[C@H]4CC=CC[C@H]4C3=O)n2)cc1,–,–,–,–,–,–,·
COc1ccc2[nH]c3c(N4CCC(O)(c5cccc(C(F)(F)F)c5)CC4)ncnc3c2c1,–,–,–,–,42,–,–
COc1cc2[nH]c(C(=O)N3CCC(Cc4ccccc4)CC3)cc2c(OC)c1OC,–,–,–,–,44.5,–,–
O=C(Nc1ccc(Br)cc1Br)c1cccc2c1C(=O)N(C1CCCCC1)C2,–,–,–,–,42,–,–
CCCCOc1cccc(-c2cc(C(=O)NNC(=S)NCC)c3ccccc3n2)c1,–,–,–,–,41,–,37
CC(NC(=O)C1CCCC1)c1ccccc1 (centres undefined),·,·,·,·,·,–,·
COc1ccc2oc(C(=O)OCc3nnc(-c4ccccc4)o3)c(C)c2c1,–,·,–,–,–,–,·
Oc1ccc2[nH]ccc2c1,–,–,–,–,–,–,·
COc1cc(C(=O)Nc2scc(-c3ccc(Br)cc3)c2C(=O)O)cc(OC)c1OC,–,–,–,–,–,–,·
COc1ccc2[nH]c3c(=O)n4c(nc3c2c1)SCCC4,–,–,–,–,40.5,–,38.7
COc1cccc(-c2nc(NCC3CCCO3)c3ccccc3n2)c1O (centres undefined),–,–,–,–,–,–,·
Cn1c2ccccc2c(=O)c2ccc(C#Cc3ccc(N)cc3)cc21,–,–,–,–,–,–,·
CCOC(=O)c1nn(-c2ccccc2)c(=O)c2c(N)scc12,–,–,–,–,51,–,–
CCOc1cc2c(cc1OC)C(NC(=O)C(F)(F)F)CC2=O (centres undefined),–,–,–,–,–,–,·
CCc1nc(N2CCCCC2C)c2oc3ccccc3c2n1 (centres undefined),–,–,–,–,48,–,–
COc1cc(OC)c(C(=O)O/N=C(\N)c2ccc(C)cc2)cc1OC,–,–,–,–,46,–,49
CC(=O)CCSc1nnc(-c2cccc(S(=O)(=O)N3CCOCC3)c2)o1,–,·,–,–,–,–,·
CCN(CC)CCOc1c(Br)ccc2c1sc1nc3n(c(=O)c12)CCC3,–,–,–,–,–,–,·
COc1cccc(Nc2ncccc2C(=O)Nc2ccccc2)c1,–,–,–,–,53.1,–,37.8
COc1ccc(C(=O)N/N=C/c2ccc(OC)c(COc3ccc(F)cc3)c2)cc1,–,–,–,–,–,–,·
O=C(Nc1nc(-c2ccco2)c(-c2ccco2)s1)c1ccc(F)cc1F,–,·,–,–,40.2,–,43.3
CCc1nc(N2CCCCC2)c2oc3ccccc3c2n1,–,–,–,–,41,–,–
CCOC(=O)N1CCN(Cc2cc(Cl)c3cccnc3c2O)CC1,–,–,–,–,46.8,·,–
CCOc1cccc(NC(=O)/C(C#N)=C\c2cn(CC(=O)O)c3ccccc23)c1,–,–,–,–,–,–,·
CC1(c2nnc(Cc3ccccc3)o2)CC(c2ccc(F)cc2)=NO1 (centres undefined),–,·,–,–,–,–,·
SMILES,tim23-1 inh,NALP1 yeast inh,NLRP3 yeast inh,TIM10 inh,tim10-1 inh,V-ATPase pHluor,tim10-1 conf
CC1Cc2ccccc2N1C(=O)CN1CCN(S(=O)(=O)c2cccs2)CC1 (centres undefined),–,·,–,–,47.9,–,–
Cc1cccc(C2=NNC(=O)C(c3ccc(Cl)cc3)C2)c1 (centres undefined),–,–,–,–,59.8,–,44.5
Oc1c(Cl)cc(Cl)cc1CNn1cnnc1,–,–,–,–,–,–,·
CCCCN(S(=O)(=O)c1ccccc1)S(=O)(=O)c1ccccc1,–,–,–,–,–,–,·
Cc1cc(Cl)ccc1NC(=O)c1ccc2c(c1)CCN2S(C)(=O)=O,–,–,–,–,–,–,·
O=C(N/C(=C/c1ccc(Br)cc1)C(=O)N1CCCC1)c1cccs1,–,–,–,–,46.0,–,–
CCOC(=O)C1(Cc2ccccc2)CCN(Cc2cnc(N3CCOCC3)s2)CC1,–,–,–,–,–,–,·
Cc1ccc(C)c(NC(=O)c2nc(-c3ccccc3)n(-c3ccccc3)n2)c1,–,–,–,–,42.7,–,–
CC(C)(C)c1ccc(S(=O)(=O)NCc2ccc(C(=O)NCC3CCCO3)cc2)cc1 (centres undefined),–,–,–,–,–,–,·
CC(N)=Nc1ccc([N+](=O)[O-])cc1,–,–,–,–,–,–,·
COc1ccc(OC)c(-n2c(SCC(=O)Nc3cc(C)on3)nnc2-c2c[nH]c3ccccc23)c1,–,–,–,–,52,–,–
O=C(NCc1cccc(C(F)(F)F)c1)C1CC(c2cccc(F)c2)=NO1 (centres undefined),–,·,–,–,–,–,·
CCOC(=O)c1cnc2c(OC)cccc2c1N1CCN(c2ccc(OC)cc2)CC1,–,–,–,–,40,–,–
O=C(CCNC(=O)Cn1cnc2ccccc2c1=O)NCC1CCCO1 (centres undefined),–,–,–,–,–,–,·
Cc1ccc(C2CC(c3ccc(Cl)cc3)=NNC2=O)cc1 (centres undefined),–,–,–,–,–,–,·
COCCNC(=O)c1c(N)n(/N=C/c2cccs2)c2nc3ccccc3nc12,–,–,–,–,44,–,–
N#CC1(Nc2cccc(Br)c2)C(=O)Nc2ccccc21 (centres undefined),–,–,–,–,42,–,38
COc1ccc(C(c2c(C)[nH]n(C(N)=S)c2=O)C(C#N)C#N)cc1 (centres undefined),–,–,–,–,44.1,–,–
O=C(OCC(=O)N1CCCc2ccccc21)c1cccc(C(F)(F)F)c1,–,·,–,–,–,–,·
Cc1ccc([C@H]2C(C(=O)O)=CC[C@@H](c3cccs3)N2S(=O)(=O)c2ccc(C)cc2)cc1,–,·,–,–,–,–,·
COc1ccc(C(=O)Nc2ccc(S(=O)(=O)N3CCN(C)CC3)cc2)cc1,–,·,–,–,–,–,·
S=C(Nc1ccc2[nH]ccc2c1)NC1CCCCC1,–,–,–,–,42,–,–
O=C(Cc1ccc(NC2=NC3CS(=O)(=O)CC3S2)cc1)NCc1ccccc1Cl (centres undefined),–,–,–,–,–,–,·
Cc1ccc(S(=O)(=O)N2CCN(CCNC(=O)C(=O)Nc3ccc(F)cc3)CC2)cc1,–,–,–,–,–,–,·
CCc1cc2ccc(OC)cc2nc1SCC(=O)NNC(=O)c1ccco1,–,–,–,–,42.7,–,–
SMILES,tim23-1 inh,NALP1 yeast inh,NLRP3 yeast inh,TIM10 inh,tim10-1 inh,V-ATPase pHluor,tim10-1 conf
COC(=O)c1ccc(CNCC(O)COc2ccc(-c3ccccc3)cc2)cc1 (centres undefined),–,–,–,–,–,–,·
CCn1c(CCNC(=O)c2cccs2)nnc1SCC(=O)Nc1ccc(Cl)cc1,–,–,–,–,–,–,·
Brc1cc2c(cc1-c1nc3ccccc3s1)OCO2,–,–,–,–,–,–,·
COc1cc(/C=C2\SC(=O)NC2=O)ccc1Oc1ccc([N+](=O)[O-])cc1[N+](=O)[O-],–,–,–,–,–,–,·
CCCc1ccc(-c2cc(C(=O)N/N=C/c3ccc([N+](=O)[O-])o3)c3ccccc3n2)cc1,–,–,–,–,44.2,–,48.8
CCOC(=O)c1cc2c(ccc3nc(C)c(C)c32)[nH]c1C,–,–,–,–,49.8,–,–
COc1ccc2oc(=O)c(C(=O)OCc3ccccc3)cc2c1,–,–,–,–,–,–,·
